In brackets after ≈: the same amount, converted by molar mass. In all, about 1,100 compounds went through this assay and about 170 (15%) were called active. How the calls were made is not given here. The list is a sample of the results. Non-standard residues stand in square brackets, D forms with d. Residues, ends and D or L forms follow the SMILES beside them. *: point of attachment. Sta = CC(C)C[C@H](N)[C@@H](O)CC(=O)O; Isovaleryl = CC(C)CC(=O)*

The test can be described thus: Confirmatory growth inhibition assay, mycobacterium tuberculosis h37rv, with cytotoxicity (AID 1332).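 On CC50: Vero cells exposed to compounds for 72 hours.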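 On IC50: bacteria incubated 7 days before adding Alamar blue readout reagent.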 The note with it: M. tuberculosis H37Rv growth inhibition; CC50: measured here: Vero cell cytotoxicity; IC50: measured here: IC50 H37Rv replicates.
As for `CCc1nc(N)nc(N)c1-c1ccc(Cl)cc1`, the CC50 – broadly, the concentration that lowers cell viability or growth by half – worked out at 1.26 µg/mL (≈ 5.06 µM); the IC50 – broadly, the midpoint of a concentration-inhibition curve – is 7.67 µg/mL (≈ 30.8 µM); the call was active.

On to `CCCCc1ccc(C(=O)O)nc1`, for which the cytotoxic concentration (CC50) was more than 6 µg/mL, the IC50 turned out to be 3.88 µg/mL (≈ 21.7 µM) and the outcome was active.

As for `CC(C)NNC(=O)c1ccncc1`, the 50% inhibitory concentration (IC50) was more than 20 µg/mL and the molecule was classed as inactive.

Regarding `Cc1c(-c2ccccc2)oc2c(C(=O)OCCN3CCCCC3)cccc2c1=O`, the half-maximal inhibitory concentration (IC50) is more than 20 µg/mL and the molecule was called inactive.

Consider `CN1CC[C@@]2(C)c3cc(O)ccc3N(C)[C@H]12`, for which the IC50 was more than 20 µg/mL and the call was inactive.

On to `C[C@H]1[C@H](C)CC[C@]2(C(=O)O)CC[C@]3(C)C(=CC[C@@H]4[C@@]5(C)CC[C@H](O)C(C)(C)[C@@H]5CC[C@]43C)[C@H]12`, for which the half-maximal inhibitory concentration (IC50) is more than 20 µg/mL and the call was inactive.

Consider `COc1ccc(CC(C)(N)C(=O)O)cc1OC` (centres undefined), for which the half-maximal cytotoxic concentration (CC50) is more than 6 µg/mL, the IC50 was more than 20 µg/mL and the result was inactive.

Turning to `OCCN1CCN(CC/C=C2/c3ccccc3Sc3ccc(Cl)cc32)CC1`, the 50% cytotoxic concentration (CC50) was more than 6 µg/mL, the 50% inhibitory concentration (IC50) was 9.26 µg/mL (≈ 23.1 µM) and the molecule was classed as active.

For `C[C@@H]1C[C@H]2[C@@H]3C[C@H](F)C4=CC(=O)C=C[C@]4(C)[C@@]3(Cl)[C@@H](O)C[C@]2(C)[C@H]1C(=O)COC(=O)C(C)(C)C`, the CC50 was more than 6 µg/mL, the IC50 was more than 20 µg/mL and the call was inactive.

For `CC(O)(P(=O)(O)O)P(=O)(O)O`, the half-inhibitory concentration (IC50) is more than 20 µg/mL and the molecule was called inactive.

Regarding `Cc1c(C)c2c(c(C)c1O)CCC(C)(C(=O)O)O2` (centres undefined), the IC50 is more than 20 µg/mL and the call was inactive.

`OCCOCCN1CCN(C(c2ccccc2)c2ccc(Cl)cc2)CC1` (centres undefined): the IC50 was more than 20 µg/mL and the molecule was classed as inactive.

For `CN(C)CCC(c1ccc(Cl)cc1)c1ccccn1` (centres undefined), the 50% inhibitory concentration (IC50) was more than 20 µg/mL and the result was inactive.

For the molecule `CC(C)(C)NC(=O)[C@@H]1C[C@@H]2CCCC[C@@H]2CN1C[C@@H](O)[C@H](Cc1ccccc1)NC(=O)[C@H](CC(N)=O)NC(=O)c1ccc2ccccc2n1`, the IC50 came out at 17.3 µg/mL (≈ 25.7 µM) and the outcome was active.

In the case of `C[N+]1(C)CCC(=C(c2ccccc2)c2ccccc2)CC1`, the half-inhibitory concentration (IC50) is more than 20 µg/mL and the molecule was classed as inactive.

For the molecule `C=Cc1c(C)c2cc3nc(cc4[nH]c(cc5nc(cc1[nH]2)C(C)=C5CCC(=O)O)c(CCC(=O)O)c4C)[C@@]1(C)C3=CC=C(C(=O)OC)C1C(=O)OC` (some centres undefined), the IC50 was more than 20 µg/mL and the molecule was called active.

On to `O=C(O)COCCN1CCN(C(c2ccccc2)c2ccc(Cl)cc2)CC1` (centres undefined), for which the IC50 was more than 20 µg/mL and the call was inactive.

Take `CC(C)CC(=O)N[C@H](C(=O)N[C@H](C(=O)N[C@@H](CC(C)C)[C@@H](O)CC(=O)N[C@@H](C)C(=O)N[C@@H](CC(C)C)[C@@H](O)CC(=O)O)C(C)C)C(C)C` (Isovaleryl-VV[Sta]A[Sta]-OH): the half-inhibitory concentration (IC50) is more than 20 µg/mL and the result was inactive.

With `CN1CC[C@]23c4ccccc4N[C@H]1[C@]21CCN(C)[C@H]3Nc2ccccc21`, the half-inhibitory concentration (IC50) is more than 20 µg/mL and the outcome was inactive.

As for `CCCCOc1ccc(CC(=O)NO)cc1`, the half-maximal cytotoxic concentration (CC50) is more than 6 µg/mL, the IC50 is more than 20 µg/mL and the molecule was called inactive.

On to `CC(=O)c1ccc2c(c1)N(CCCN1CCC(CCO)CC1)c1ccccc1S2`, for which the IC50 was more than 20 µg/mL and the outcome was inactive.

In the case of `Cc1cc(-c2ccccc2)nnc1NCCN1CCOCC1`, the 50% inhibitory concentration (IC50) was more than 20 µg/mL and the result was inactive.

Take `O=C(CCCN1CCN(c2ccccn2)CC1)c1ccc(F)cc1`: the half-maximal inhibitory concentration (IC50) was more than 20 µg/mL and the molecule was called inactive.

In the case of `CC(CN(C)C)CN1c2ccccc2Sc2ccccc21` (centres undefined), the CC50 was more than 6 µg/mL, the half-inhibitory concentration (IC50) was more than 20 µg/mL and the call was inactive.

As for `CN1CCCN(C(c2ccccc2)c2ccc(Cl)cc2)CC1` (centres undefined), the CC50 was more than 6 µg/mL, the IC50 worked out at 19.3 µg/mL (≈ 61.3 µM) and the molecule was classed as active.

For `CN1CCN(C(c2ccccc2)c2ccccc2)CC1`, the half-maximal inhibitory concentration (IC50) was more than 20 µg/mL and the molecule was classed as inactive.

For the molecule `CCc1cc(C(N)=S)ccn1`, the 50% inhibitory concentration (IC50) was found to be 1.95 µg/mL (≈ 11.7 µM) and the result was active.

Turning to `Cc1cc(C(=O)NNCc2ccccc2)no1`, the half-maximal inhibitory concentration (IC50) is more than 20 µg/mL and the molecule was called inactive.

Turning to `O=C(CCCN1CCC(O)(c2ccc(Cl)cc2)CC1)c1ccc(F)cc1`, the concentration for half-maximal inhibition (IC50) was more than 20 µg/mL and the result was inactive.

Take `Cc1cc(CC(=O)O)n(C)c1C(=O)c1ccc(Cl)cc1`: the IC50 was more than 20 µg/mL and the call was inactive.

For `O=C(CCNNC(=O)c1ccncc1)NCc1ccccc1`, the IC50 amounted to 0.393 µg/mL (≈ 1.32 µM) and the molecule was called active.

For the molecule `C[C@@H]1CC[C@H]2[C@@H](C)C(=O)O[C@@H]3OC4(C)CC[C@@H]1[C@]32OO4`, the IC50 is more than 20 µg/mL and the call was inactive.

Take `Nc1nc2c(c(=O)[nH]1)N(C=O)C(CNc1ccc(C(=O)N[C@@H](CCC(=O)O)C(=O)O)cc1)CN2` (some centres undefined): the IC50 was more than 20 µg/mL and the result was inactive.

As to `C/C(=C(/CCO)SSCC1CCCO1)N(C=O)Cc1cnc(C)nc1N` (centres undefined), the concentration for half-maximal inhibition (IC50) is more than 20 µg/mL and the call was inactive.

As to `C[C@H]1CCC2(NC1)O[C@H]1C[C@H]3[C@@H]4CC[C@H]5C[C@@H](O[C@@H]6O[C@H](CO)[C@H](O[C@@H]7O[C@H](CO)[C@@H](O)[C@H](O[C@@H]8OC[C@@H](O)[C@H](O)[C@H]8O)[C@H]7O[C@@H]7O[C@H](CO)[C@@H](O)[C@H](O)[C@H]7O)[C@H](O)[C@H]6O)CC[C@]5(C)[C@H]4CC[C@]3(C)[C@H]1[C@@H]2C` (some centres undefined), the CC50 is 3.98 µg/mL (≈ 3.85 µM), the IC50 is more than 20 µg/mL and the result was inactive.

Consider `O=C(CCCN1CCC(O)(c2ccc(Br)cc2)CC1)c1ccc(F)cc1`, for which the concentration for half-maximal inhibition (IC50) is more than 20 µg/mL and the molecule was called inactive.

As for `CCN[C@H]1C[C@H](C)S(=O)(=O)c2sc(S(N)(=O)=O)cc21`, the IC50 is more than 20 µg/mL and the result was inactive.

Turning to `CN(C)C(=O)C(CCN1CCC(O)(c2ccc(Cl)cc2)CC1)(c1ccccc1)c1ccccc1`, the IC50 was 10.9 µg/mL (≈ 22.9 µM) and the molecule was classed as active.

For the molecule `CCCCc1ccc2nc(NC(=O)OC)[nH]c2c1`, the CC50 was 0.043 µg/mL (≈ 0.174 µM), the IC50 was more than 20 µg/mL and the call was inactive.

For `CC(=O)Nc1ccc(O)cc1`, the IC50 was more than 20 µg/mL and the molecule was called inactive.

`CN[C@@H]1[C@H](O)[C@H](NC)[C@H]2O[C@@]3(O)C(=O)C[C@@H](C)O[C@H]3O[C@@H]2[C@H]1O`: the IC50 was found to be 7.14 µg/mL (≈ 21.5 µM) and the result was active.

Regarding `CN(C)CC/C=C1\c2ccccc2COc2ccccc21`, the IC50 was more than 20 µg/mL and the molecule was classed as inactive.

These data come from PubChem BioAssay AID1332 (Southern Research Institute, 2008).
